These results are taken from PubChem BioAssay (NCI).

Values joined by “and” are separate entries in the source; they are usually repeats but may differ in a detail not shown here. Identical values can stand only once. The panel holds about 83,000 compounds, 20% with a hit somewhere; the sample as a whole holds those more often.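 Cell lines were cultured in 96-well plates, exposed to a single compound concentration, and assessed for percent growth 48 hours later.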 Unmarked numbers belong to inactive results. Active and inactive are the calls of the source. The calls were made as follows: active = growth percent below 10; inactive = the rest.

In the assay the test system is MDA-MB-468 breast. Nature of the assay: NCI-60 one-dose screen, 48 h (100 = growth as untreated, 0 = no growth, -100 = all killed). As to conditions: 10 µM unless noted.
For the compound `Cc1ccc2sc3c(c2c1)OC(N)=C(C#N)C3c1cccc(F)c1` (stereo not given), the growth was -14.1% (active).
Take `CCN1C(=O)N(c2ccccc2)C2NC(=S)N(/N=C/C=C/c3ccccc3OC)C21` (stereo not given): the growth was 2.35% (active).
The figure for `COc1ccc(-c2cn3c(C(=O)Nc4ccccc4Cl)c(-c4ccccc4)c4c3n2CCCC4)cc1` is 84.1%; for `COc1ccc(C2=NC(=O)NC2c2ccc(OC)cc2)cc1` (stereo not given) it is 43.9%.
The figure for `O=C(Nc1cccc(-n2cc(-c3ccncc3)c(-c3ccc(O)c(Cl)c3)n2)c1)c1ccc(N2CCOCC2)c(C(F)(F)F)c1` is 65.9%; for `O=c1ccc2c(ccc3ncccc32)o1` it is 107%; for `COc1ccc2nc(NC(=O)c3cc(-c4ccc(F)cc4)n4nc(-c5ccccc5)cc4n3)sc2c1` it is 103%.
The result for `O=C(N/N=C/C=C/c1ccc([N+](=O)[O-])o1)c1cc2ccccc2cc1O` reads -65% (active); that for `C#C[C@]1(O)CC[C@H]2[C@@H]3CC=C4c5sc(Nc6cccc(F)c6)nc5CC[C@]4(C)[C@H]3CC[C@@]21C`, 3.86% (active).
As to `NC(=O)n1c(=O)n(-c2cccc(C(F)(F)F)c2)c(=O)c2cc(-c3ccc(F)cc3F)ccc21`, the growth was -8.88% (active).
For `NNc1cccc(/C=C/c2ccccc2)cc1=O`, the growth was 38.3%.
The figure for `O=C(N=Nc1c(Cl)c(O)c2ccccc2c1O)C(=O)Nc1cccc(C(F)(F)F)c1` is 80.8%; for `CC1(C)C2=C(C(=O)N1Cc1ccccc1)C(c1ccco1)N(C(=O)C1CCC1)CCN2` (stereo not given) it is 112%; for `CCNC(=O)Oc1ccc(/C(=C(/CC)Cc2ccccc2)c2ccc(OCCN3CCOCC3)cc2)cc1` it is 46.1%.
The result for `CCOC(=O)c1sc2ncc(-c3ccc(C)cc3)n2c1C` reads 102%; that for `Cc1ccc(CSCc2ccc(C(=O)NC3CC3)o2)cc1`, 49.2%; that for `CC(=O)c1nn(-c2ccccc2)/c(=N\N=C\c2coc3ccc(F)cc3c2=O)s1`, 115%.
For `COc1ccc(C(C(=O)O)c2ccc(OC)cc2)cc1`, the growth is 113%.
The result for `Cc1cccc(NC(=O)Nc2ccc(-n3cnc4cc(-c5ccc(O)cc5)ccc43)cc2)c1` reads 38.4%; that for `N[C@@H]1CCCN(c2c(/C=C3\SC(=O)NC3=O)cccc2-c2ccccc2)C1`, 55.8%; that for `O=C(CNc1cccnc1)Nc1ccc(C(=O)/C=C/c2ccc(Cl)cc2)cc1`, 91.9%.
The figure for `COC(=O)c1nc(-c2ccccc2)oc1S(=O)(=O)n1nc(C)cc1N` is 59.2%; for `COc1cccc(C(=O)NNc2nc(Cl)nc(N3CCN(C(c4ccccc4)c4ccccc4)CC3)n2)c1` it is -17.1% (active).
The figure for `COc1cc(/C=C/C(=O)C(=Cc2ccc(F)c(F)c2)C(=O)/C=C/c2ccc(O)c(OC)c2)ccc1O` is 25.6%; for `CCN(CC)CCC(CNc1ccnc2cc(Cl)ccc12)c1ccc(OC)cc1` (stereo not given) it is 9.36% (active) and -3.58% (active).
`CC(=O)OC(c1ccccc1)C1CCOC1=O` (stereo not given): the growth is 80.8%.
The result for `Nc1ncc(-c2ccc(NS(=O)(=O)c3ccc(Cl)c(Cl)c3)cc2)[nH]1` reads 90.1%.
In the case of `O=C1/C(=C/c2ccccc2Cl)CCc2ccccc21`, the growth was 101%.
The figure for `COc1ccc(N2CCN(C3=C(Cl)C(=O)c4ncccc4C3=O)CC2)cc1` is -57.8% (active); for `Cn1c(=O)c2[nH]c(SC/C(=N/O)c3ccc(Br)cc3)nc2n(C)c1=O` it is 47.1%; for `O=C(CC(C(=O)c1ccccc1)N1CCOCC1)c1ccccc1` (stereo not given) it is 101%.
The figure for `Cc1ccc2nc(C)c(-c3nnc(SCc4ccc(C#N)cc4)o3)n2c1` is 87.5%; for `COc1ccc(-c2cc(Nc3ccnc(N4CCOCC4)n3)on2)cc1` it is 24.8%; for `CC/C(Cc1ccccc1)=C(\c1ccc(OCCCN(C)C)cc1)c1ccc(OC(=O)NCc2ccccc2)cc1` it is 56.8%.
As to `COc1ccc(-c2cc(C(=O)N=Nc3c(O)[nH]c4ccccc34)no2)cc1`, the growth is 106%.
The figure for `C/C(=C(/c1ccc(O)cc1)c1ccc(Cl)cc1)c1ccccc1` is -71.9% (active); for `Oc1cccc2c1NCCC2` it is -8.83% (active).
Regarding `CCCCOC(=O)C1OC(Oc2ccc3c(C)cc(=O)oc3c2)[C@@H](OC(C)=O)C(OC(C)=O)C1OC(C)=O` (stereo not given in full), the growth is 101%.
The figure for `S=C1SCN(Cc2ccccc2)CN1Cc1ccccc1` is 38.5%; for `CC(C)CSc1nc(-c2ccc(F)cc2)c(C#N)c(N2CCCCC2)n1` it is 101%.
